The test system of the assay is HL-60(TB) leukemia. Kind of assay: NCI-60 one-dose screen, 48 h (100 = growth as untreated, 0 = no growth, -100 = all killed). To be noted: 10 µM unless noted.

Molecules are shown by their SMILES. The panel holds about 83,000 compounds, 20% with a hit somewhere; the sample as a whole holds those more often.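 Negative percent growth values reflect cell death: -40 means 40% of the cells present at the start died, and -100 means all died.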 Unmarked numbers belong to inactive results. Active and inactive are the calls of the source. The calls were made as follows: active = growth percent below 10; inactive = the rest.

With `COc1cc([C@H]2OC[C@H]3[C@@H]2CO[C@@H]3c2ccc(O)c(OC)c2)ccc1O`, the growth was 93.5%.
For the molecule `Cc1nc(-c2ccccc2O)ccc1C(=O)N=Nc1c(O)[nH]c2ccc(Br)cc12`, the growth was 114%.
On to `C/C(=C(/c1ccc(Cl)cc1)c1ccc(OCCN)cc1)c1ccc(C)cc1`, for which the growth is 102%.
In the case of `Cc1cccc(/C=C/c2nn3c(-c4ccco4)nnc3s2)c1` it was 86.2%; in that of `CC1=C(C)C(=O)C(Nc2ccc(C)cc2)=C(Br)C1=O`, 68.6%.
Regarding `C/C(=C(/C)C1CC1CCN(C(=O)c1ccc([N+](=O)[O-])cc1)S(=O)(=O)c1ccc(C)cc1)C1CCCCC1` (stereo not given), the growth was 96.5%.
In the case of `CN1c2ccccc2Sc2cc(/C=N/Nc3ccnc4cc(Cl)ccc34)ccc21` it was 77.1%; in that of `COC(=O)C(Cc1ccccc1)Nc1nc(NC(Cc2ccccc2)C(=O)OC)nc(N2CCOCC2)n1` (stereo not given), 103%.
In the case of `Cc1ccc(-c2nnc(SCc3ccc(O)c4ncccc34)o2)cc1` it was 4.59% (active).
For `CC1(C)CC[C@]2(C(=O)O)CC[C@]3(C)C(=CCC4[C@@]5(C)C[C@@H](O)[C@@H]6OC(c7cccc([N+](=O)[O-])c7)OC[C@@]6(C)C5CC[C@]43C)C2C1` (stereo not given in full), the growth was 42.5%.
Regarding `CC(C)C[C@@H]1N[C@@]2(C(=O)Nc3ccccc32)[C@@H](c2ccc(F)cc2)[C@@H]1C(=O)c1ccc(O)cc1`, the growth was 105%.
With `O=C(COc1cccc2cccnc12)Nc1ccc(C(=O)/C=C/c2ccc(Cl)cc2)cc1`, the growth was 64.4%.
In the case of `COc1ccc(C(=O)c2cc(C(=O)/C=C/c3c(Cl)cccc3Cl)c3cc(C)ccn23)cc1` it was 101%; in that of `Cc1cc(O)c(=O)cc2c1C[C@H]1CC(C)(C)/C=C/C[C@]3(C)Oc4cc(=O)c(O)cc(C)c4C[C@H]3C[C@H](O)[C@@]1(C)O2`, -31.8% (active); in that of `COc1ccc(-c2nc(C(Cl)Cl)nc3cc(-c4ccccc4)nn23)cc1`, -7.77% (active).
In the case of `CC(C)(C)n1cc(-c2ccnc(NCCCNS(=O)(=O)c3cccc(F)c3)n2)c(-c2ccc(Cl)c(O)c2)n1` it was 128%; in that of `Clc1ccc2[nH]cc(-c3cncn3CCc3ccc4c(c3)OCO4)c2c1`, 52.1%; in that of `O=C(c1ccc(Cl)cc1)C1[C@H](c2ccc(Cl)cc2)[C@@H](c2ccccc2)NC12C(=O)Nc1ccccc12` (stereo not given in full), 49.3%.
Consider `NC(N)=Nc1ccc(Oc2cccc(Nc3ccc(Br)c(C(F)(F)F)c3)c2)cn1`, for which the growth was -62.9% (active).
In the case of `C#C[C@]1(O)CC[C@H]2[C@@H]3CC=C4c5sc(-c6cccc(F)c6)nc5CC[C@]4(C)[C@H]3CC[C@@]21C` it was 79.6%; in that of `O=C(Nc1cccc(Cl)c1)Nc1nc2ccc(-c3cccc4ccccc34)cc2s1`, 66.9%.
`O=S(=O)(NCCCNc1nccc(-c2[nH]c(-c3ccccc3)nc2-c2ccc(Cl)c(O)c2)n1)c1cccc(F)c1`: the growth was 35.6%.
In the case of `CCn1c(SCC(=O)Nc2cccc(C(=O)/C=C/c3ccc(Br)cc3)c2)nc2ccccc2c1=O` it was 84.7%; in that of `CCN1C(=O)N(CC)C2SC(N/N=C/c3ccc(F)cc3)=NC21` (stereo not given), 2.85% (active); in that of `COc1cccc(-c2nn(-c3ccccc3)cc2-c2ccnc(N3CCN(C(=O)Nc4ccc(F)cc4)CC3)c2)c1`, 11.2%.
The result for `CCCCCc1ccc(S(=O)(=O)Nc2cccc(-c3csc(NCCN4CCN(C)CC4)n3)c2)cc1` reads 0.22% (active); that for `CS(=O)(=O)c1ccc(-n2cc(/C=C/C(=O)c3ccc(NC(=O)CO[N+](=O)[O-])cc3)c(-c3ccc(Cl)cc3)n2)cc1`, 109%; that for `C[C@]12CC[C@H]3[C@@H](CC=C4C[C@@H](O)CC[C@@]43C)[C@@H]1CC[C@@H]2[C@](C)(O)CCc1cccnc1`, 47.6%.
As to `Cc1c(Cl)cccc1S(=O)(=O)Nc1ccc2c(c1)C(=O)N(C1CCC(=O)NC1=O)C2=O` (stereo not given), the growth is -7.01% (active).
In the case of `CS(=O)(=O)c1nccc(-c2c(-c3ccc(F)c(OCCc4ccc(F)cc4)c3)nc3sccn23)n1` it was -12.1% (active); in that of `CCOC(=O)/C(F)=C/C1CC1C1CCCCC1` (stereo not given), 98.7%; in that of `O=c1c2ccccc2nc(COc2ccccc2)n1NS(=O)(=O)c1ccc(Cl)cc1`, 75.7%.
The result for `CS(=O)(=O)Nc1ccc(-c2nn(-c3ccc(S(C)(=O)=O)cc3)cc2/C=C/C(=O)c2ccc(NC(=O)CO[N+](=O)[O-])cc2)cc1` reads 107%; that for `O=C1[C@@H]2Cc3c([nH]c4ccccc34)[C@H](c3c(Cl)cccc3Cl)N2C(=O)CN1C1CCN(Cc2ccccc2)CC1`, 29.3%.
The result for `NS(=O)(=O)c1ccc(Nc2nc(Nc3ccccc3)nc(-n3nc(-c4ccccc4)cc3-c3ccccc3)n2)cc1` reads 4.82% (active).
`Cc1ccc(NC(=O)c2cccc(CN3CCN(C)CC3)c2)cc1Oc1ccc(-c2[nH]nc3ncnc(N)c23)cc1`: the growth is 46.8%.
The result for `Nc1c(C(=O)Nc2ccc(Cl)cc2)sc2nc(-c3cnccn3)cc(-c3cccs3)c12` reads 58.3%; that for `C#CCOc1ccc(C(Nc2ccc(Cl)cc2)c2nnnn2C2CCCCC2)cc1` (stereo not given), 83.8%; that for `Oc1ccc(CSc2nnc(-c3ccc(Oc4ccccc4)cc3)n2-c2ccccc2)c2cccnc12`, 10.1%.
In the case of `CS(=O)(=O)c1ccc(-c2nc3ccccn3c2-c2nc3ccc([N+](=O)[O-])cc3[nH]2)cc1` it was 95.7%; in that of `NC(N)=Nc1ccc(Nc2cccc(Oc3ccc(Cl)c(C(F)(F)F)c3)c2)cn1`, -67.4% (active); in that of `O=c1nc(Nc2ccc([N+](=O)[O-])cc2O)sc2ccccc12`, -13.3% (active).
The result for `O=C(NNc1nc2cc(F)c(F)cc2n2c(CN3CC4CNCC4C3)ccc12)c1cnccn1` (stereo not given) reads -1.93% (active); that for `O=C(Nc1ccccc1)Nc1nc2ccc([N+](=O)[O-])cc2[nH]1`, 70.2%; that for `c1ccc2c(NCCCn3ccnc3)c3oc4ccccc4c3nc2c1`, -1.2% (active).
In the case of `CCOC(=O)c1c(Nc2ccccc2)nn2c(-c3ccc(OC)cc3)ccnc12`, the growth is 77.3%.
In the case of `O=c1[nH]c(CNc2ccc(NCc3c(-c4ccccc4)no[n+]3[O-])cc2)nc2c1cnn2-c1ccccc1` it was 63.1%; in that of `CN1CCN(CC#CCn2c3c(c4ccccc42)C[C@]2(C)[C@H]4CC=C5[C@@H]6CC(C)(C)CC[C@]6(C(=O)N6CCOCC6)CC[C@@]5(C)[C@]4(C)CC[C@H]2C3(C)C)CC1`, 16.2%; in that of `CN1CCN(Cc2ccc(NC(=O)c3cncc(C#Cc4cnc5ccc(O[C@@H]6CCOC6)nn45)c3)cc2C(F)(F)F)CC1`, -48.8% (active).
In the case of `COc1ccc(C(=O)CSc2nc3c(c(Nc4ccc(S(N)(=O)=O)cc4)n2)CCCC3)cc1` it was 101%; in that of `CCCN1C=C/C(=C\C(=O)n2ccc3ccccc32)c2ccccc21`, 87.4%; in that of `O=C(NNc1nc2cc(F)cc(F)c2n2cccc12)c1cnccn1`, -25% (active).
`COC(=O)C1CN(S(=O)(=O)/N=C2\NC(=O)NC2=C(Cl)Cl)C1`: the growth is 101%.
Consider `O=C(/C=C/c1ccccc1)c1cccc(O)c1`, for which the growth is 87.5%.
In the case of `CCNC(=O)N1CCc2cc(OC)c(OCCc3ccc(OC)cc3)cc2C1c1ccc(OC)cc1C` (stereo not given) it was 23.9%; in that of `COc1ccc2[nH]cc(-c3csc4nc(-c5ccccc5)cn34)c2c1`, 13.9%; in that of `O=C1[C@H]2Cc3c([nH]c4ccccc34)[C@@H](c3c(Cl)cccc3Cl)N2C(=O)CN1C1CCN(CC2CCCCC2)CC1`, 35.4%.
`COc1cc(-c2ccc3ncnc(NC(C)c4ccccc4)c3c2)cnc1OC` (stereo not given): the growth is 43.2%.
The result for `CC(C)(O)c1cncc(-c2ccc3ncc(C#N)c(N4CCc5cc(F)c(Cl)cc54)c3c2)c1` reads 11.5%; that for `CCN(CC)CCOc1ccc(C(=C(c2ccccc2)C2CCCC2)c2ccc(OCCN(CC)CC)cc2)cc1`, -40.9% (active); that for `CS(=O)c1nccc(-c2c(-c3ccc(F)c(OCCc4ccc(F)cc4)c3)nc3sccn23)n1` (stereo not given), -13.4% (active).
In the case of `NCCNC(=O)c1cccc(COc2ccccc2NC(=O)c2cc(Cl)c(Cl)[nH]2)c1` it was 88.9%; in that of `N#Cc1cccc(CN2CCC3=C(C2)C(=O)N(Cc2ccc(Cl)cc2)C2=NCCN23)c1`, 16.2%.
The result for `COc1cc(/C=C/C(=O)c2ccc(NC(=O)COc3cccc4cccnc34)cc2)cc(OC)c1OC` reads 34.7%.
With `Nc1ncc(-c2ccc3ncnc(Nc4cccc(Cl)c4F)c3c2)cn1`, the growth is 90.5%.

These data come from PubChem BioAssay (NCI).
